This is a sample that favours compounds with a hit; in the whole collection about 1.8% have one here.
Imprint erasure – genomic imprint erasure induction; mouse ES Peg3-LacZ reporter, beta-gal luminescence, 40 h; Potency, µM (series often up to 60.7 µM), actives largely listed as activators; actives 0.02% (n = 110,000)
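Gelatin-coated wells received 300 freshly trypsinized female ES cells with a Peg3LacZ-Neo reporter on the maternal allele, then incubated 40 hours at 37C. BetaGlo was added for 5 minutes at room temperature before a single luminescence read.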
IkB signaling – suppresses IkB signaling in ABC-DLBCL reporter cells | ABC-DLBCL IkBa-CBG/CBR dual luciferase ratio, 4 h; response scale: scaled: untreated 0%, proteasome inhibitor 100% | Potency, µM (top dose mostly 57.1 µM) | actives 0.04% (n = 110,000) | AID 445; active = well fitted curve in the direction sought with a large enough effect in the signal ratio, not every such curve was filed as active; inconclusive = small, poorly fitted or top-dose-only effect, or a change in a side signal; the % refers to the signal ratio;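 note: the direction sought is a rising ratio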
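In this assay, an IκBα–CBG68 fusion accumulates when IKK-driven degradation is blocked; native CBR normalizes for cell number. OCI-Ly3 cells were treated 4 h with compound and doxycycline, then green and red light read after Chroma-Glo addition.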
p53ts 39C tox – p53ts cell cytotoxicity, nonpermissive temperature | H1299-p53A138V viability at 39C, ATP luminescence, 24 h | Potency, µM (doses to about 46.1 µM), hits mostly cytotoxic | actives 1.5% (n = 130,000) | AID 902; note: nearly all actives have a fitted effect of over 55% in size
p53ts 32C kill – p53ts cell cytotoxicity, permissive temperature; H1299-p53A138V at 32C, ATP luminescence viability, 24 h; Potency, µM (top dose mostly 46.1 µM), most hits filed as cytotoxic; actives 0.93% (n = 130,000); AID 924; note: nearly all actives have a fitted effect of over 55% in size
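Cells: H1299 p53ts (A138V), 600/well, pre-incubated 16–30 h at 37C. Cpd up to 46 uM, 24 h, 32C. Readout: ATPlite luminescence, 20 min RT. Normalization: DMSO vs tamoxifen 100 uM. AC50 by Hill equation.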
A number is an active result; n = inactive; u = inconclusive; x = no result given; [ ] = another dose, or the depositor's remark. Unless noted, calls come from the whole dose curve; as a rule, active = well fitted curve in the direction sought with a large enough effect; inconclusive = small, poorly fitted or top-dose-only effect, or another doubt; inactive = no such curve, though single readings can be large; an effect the other way counts as inactive or inconclusive.

SMILES	Imprint erasure	IkB signaling	p53ts 39C tox	p53ts 32C kill
CCCCN(C)CC(O)Cn1cc(/C=C/C(=O)c2ccc(Br)cc2)c2ccccc21 (stereo not given)	n[10.9 µM]	u	u	u
O=c1cc(-c2ccccc2O)oc2ccc3ccccc3c12	n	n[11.4 µM]	2µM	2.51µM
CN(C(=O)c1ccccc1)c1nc2ccccc2s1	n	u	13µM	10µM
Nc1nc(C2CCCN2S(=O)(=O)c2ccc(Cl)cc2)cs1 (stereo not given)	n	n	n	n
CCN1CCN(c2cc(C)c3cc(NC(=O)c4cc(Br)ccc4Cl)ccc3n2)CC1	n[10.9 µM]	u	13µM	u
Cc1cc(C2N=C(N)Nc3nc4ccccc4n32)c(C)n1-c1ccccc1Cl (stereo not given)	n	n	n	n
CC(C)S(=O)(=O)c1oc(-c2cccs2)nc1S(=O)(=O)c1ccc(F)cc1	n[10.9 µM]	u	3.2µM	u
CCOc1ccccc1N1CCN(Cc2cccc(OC)c2O)CC1	n	u	n	n
COc1ccc(-c2cn3ccccc3n2)cc1OC	n	n	5µM	3.2µM
CN=c1scc(C)n1/N=C/c1ccc(O)cc1	n	n	u	7.9µM
CCCS(=O)(=O)O	n[10.9 µM]	n[11.4 µM]	n[9.22 µM]	n[9.22 µM]
CCN1CCN(c2cc(C)c3cc(NC(=O)c4cc(OC)cc(OC)c4)ccc3n2)CC1	n[10.9 µM]	n	2.5µM	u
CCOc1ccc(C2=CC(c3cccc(Br)c3)n3c(nc4ccccc43)N2)cc1Cl (stereo not given)	n[10.9 µM]	n	n	n
CCc1nnc(NC(=O)CSc2nc3c(cc2C#N)CCC3)s1	n	n	2µM	2µM
O=C(Nc1ccc(OC(F)(F)F)cc1)c1cc2ccccn2n1	n[10.9 µM]	n	u	u
CC(/C=C/c1cccc(Oc2ccc(F)cc2)c1)N(O)C(N)=O (stereo not given)	n	x	x	x
COc1ccc(NC(=O)c2c(C)oc3ccc(O)c(CN4CCCC(C)C4)c23)cc1Cl (stereo not given)	n[10.9 µM]	u	31.6µM	u
COc1ccccc1NC(=O)C1=C(C)Nc2nc(SCc3ccccc3Cl)nn2C1c1cccnc1 (stereo not given)	n[10.9 µM]	u	10µM	n
CCc1ccc2oc(-c3cc(NC(=O)c4cccs4)ccc3Cl)nc2c1	n[10.9 µM]	u	n	n
CCn1cc(C(=O)NCc2ccccc2OC)c(=O)c2cc(S(=O)(=O)N3CCCCCC3)ccc21	u	u	n	n
O=C(CSc1nc2ccccc2o1)Nc1nc2c(s1)CCCC2	n	u	13µM	u
Oc1ccc(Cl)c2cccnc12	n	x	n	n
O=C(Cn1c(=O)n(Cc2ccccc2)c(=O)c2sc3ccccc3c21)Nc1ccccc1	n[10.9 µM]	n	12.6µM	u
Cc1ccc(S(=O)(=O)/C=C\C#N)cc1	n	u	13µM	13µM
COC1=CC(=O)C(O)=C/C1=C\C=C\c1ccccc1	n	x	n	n
SMILES	Imprint erasure	IkB signaling	p53ts 39C tox	p53ts 32C kill
CC1=C(/C=C/C(C)=C/C=C/C(C)=C/C(=O)Nc2ccc(O)cc2)C(C)(C)CCC1	n	u	16µM	u
COc1ccc(C(O)C(CN2CCOCC2)c2ccccc2)cc1F (stereo not given)	n	n	n	n
CCC(C)C(=O)N1CCc2cc(-c3csc(N)n3)ccc21 (stereo not given)	n	n	13µM	10µM
Cc1cc2ccccc2n1CCNC(=O)c1cccs1	n	n	n	n
CCCCN(CC)S(=O)(=O)c1ccc(C(=O)Nc2nnc(CSC)o2)cc1	n	n	25µM	n
CC[C@H](C)[C@@H]1O[C@]2(CC[C@@H]1C)C[C@H]1C[C@H](CC=C(C)[C@@H](O[C@H]3C[C@H](OC)[C@H](O[C@H]4C[C@H](OC)[C@H](O)[C@H](C)O4)[C@H](C)O3)[C@@H](C)C=CC=C3CO[C@@H]4[C@@H](O)C(C)=C[C@H](C(=O)O1)[C@@]34O)O2	x	n	5µM	10µM
CCN(c1ccccc1)S(=O)(=O)c1nnc(NC(=O)c2cccs2)s1	n[10.9 µM]	n	1.3µM	1µM
O=C(CSc1nnc(-c2ccccc2F)o1)Nc1ccccc1Cl	n[10.9 µM]	n	12.6µM	u
Cc1cc(C)c(-c2n[nH]c3c2C(c2ccccc2F)N(Cc2ccco2)C3=O)c(O)c1 (stereo not given)	n[10.9 µM]	u	16µM	n
NCCC1CCCC(CCN)N1 (stereo not given)	n	x	x	x
Cc1ccc(C(=O)CC2(O)C(=O)N(CCc3ccccc3)c3ccc(Cl)cc32)cc1 (stereo not given)	n[10.9 µM]	u	16µM	u
OC[C@H]1O[C@@H](n2cnc3cncnc32)[C@H](O)[C@@H]1O	n	x	10µM	u
O=C(Nc1sc2c(c1C(=O)NCc1ccccc1)CCCC2)c1cc(=O)c2cc(Cl)ccc2o1	n[10.9 µM]	u	n	n
Cc1ccccc1Cn1c(=O)n(CCCCC(=O)NCCc2ccccc2)c(=O)c2ccccc21	n[10.9 µM]	n	n	n
Nc1ncnc2c1ncn2C1OC(CO)C(O)C1O (stereo not given)	n	x	n	n
Cc1ccc(NC(=O)N(Cc2cn(C)c3ccccc23)C2CCCCC2)cc1C	n[10.9 µM]	u	13µM	u
CN1CCN(C(=O)c2cnn(-c3ccc(F)cc3F)c2C2CCN(C(=O)OC(C)(C)C)CC2)CC1	n[10.9 µM]	n	n	n
O=C(Nc1ccc2oc(-c3ccc4ccccc4c3)nc2c1)c1cc(Br)ccc1Cl	n[10.9 µM]	n	u	n
Fc1ccccc1CSc1ncnc2c1oc1ccccc12	n	n	13µM	13µM
CSc1cccc(Nc2cc(C(=O)NCCCN(Cc3ccccc3)C(C)C)c3ccccc3n2)c1	n[10.9 µM]	n	15.8µM	u
CCOc1ccc(NC(=O)CSc2nnc3scc(-c4ccc(Cl)cc4)n23)cc1	n[10.9 µM]	u	n	n
CNC(=O)c1c[nH]c2ccc(S(=O)(=O)Nc3cccc(Cl)c3C)cc2c1=O	n[10.9 µM]	u	n	u
Cc1cccc2c1-c1sc(C(=O)Nc3ccccc3C(N)=O)cc1CO2	n[10.9 µM]	u	13µM	u
CCOC(=O)c1cnc2c(-c3ccccc3)cnn2c1N	n	u	7.94µM	10µM
CCSc1nnc(NC(=O)c2cnccn2)s1	n	n	n	n
SMILES	Imprint erasure	IkB signaling	p53ts 39C tox	p53ts 32C kill
Clc1ccc(-c2nnc(NC3=NCCCCC3)o2)cc1	n	u	12.6µM	12.6µM
Cc1ccccc1Cn1nnc2c(=O)[nH]c(C3CCCN(C(=O)c4ccc(C(C)(C)C)cc4)C3)nc21 (stereo not given)	n[10.9 µM]	u	32µM	n
CCCc1nn2c(C)c(-c3ccccc3)nc2s1	n[10.9 µM]	n	10µM	6.3µM
O=S(=O)(Nc1cccc(-c2ccc(N3CCCCC3)nn2)c1)c1cccc(F)c1	n[10.9 µM]	n	u	10µM
COc1ccc2nc3sc(C(=O)Nc4cc(Cl)c(OC)cc4OC)cc3cc2c1	n[10.9 µM]	u	6.31µM	u
COc1cc2ccccc2cc1C(=O)Nc1ccc(N2CCN(C)CC2)cc1	n	n	12.6µM	u
Cn1c(-c2ccccc2)cnc1SCc1nc2ccccc2c(=O)[nH]1	n	n	u	13µM
CCc1ccc(S(=O)(=O)Nc2cccc(-c3ccc(N4CCC(C)CC4)nn3)c2)s1	n[10.9 µM]	u	10µM	13µM
c1ccc2c(c1)Cn1c-2nc2ccccc21	n	u	7.9µM	13µM
O=C(Nc1cccc(O)c1)c1noc2c1CCc1ccccc1-2	n[10.9 µM]	u	2.5µM	4µM
Cc1c(Cl)cccc1-n1c(SCC(=O)NCc2ccccc2)nc2n[nH]c(C)c2c1=N	n[10.9 µM]	u	n	n
COc1ccccc1C(=O)Nc1c(C(=O)N(CCN(C)C)Cc2ccco2)oc2ccccc12	n[10.9 µM]	u	20µM	n
CC1=C(\C=C/C(C)=C/C=C\C(C)=C\C(=O)O)C(C)(C)CCC1	n	u	n	n
